In the library only some 19% were active in any assay of this set; here they are far more common.
IL1B secr inh: inflammasome signaling inhibition, IL-1 beta readout; THP-1 LPS/ATP IL-1B secretion, AlphaLISA, 16 h; stronger effect = lower value; activity change, % at 57.5 µM; 360,000 tested, 4.7% active; AID 743279; in the data active = activity change below about -50%; inconclusive = mostly about -30% to -49%
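Secreted IL-1B measured by AlphaLISA bead assay after 16 h compound exposure of THP-1 cells; compounds (final up to 57.5 uM) added 1 h before LPS (250 ng/mL) and ATP (1.25 mM) stimulation; lower signal means less secretion.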
HT1080NT lethal: kills 2HG-producing HT-1080-NT fibrosarcoma cells | AID 686970 | 360,000 tested, 1.6% active | HT-1080-NT fibrosarcoma viability, CellTiter-Glo ATP luminescence, 48 h | Potency, µM (top dose mostly 46.1 µM), without a hit: at the top dose activity, negative = less viability, actives largely listed as cytotoxic;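 note: NT is the 2HG producing partner of a matched IDH1 knockdown line; potency is the fitted concentration of half-maximal effect; 0% = DMSO-treated cells and -100% = media-only wells without cells; nearly all actives have a fitted effect of over 55% in size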
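HT-1080-NT fibrosarcoma cells (2HG-overproducing), 750 cells/well in RPMI with 5% FBS, dosed after 2 h and incubated 48 h at 37C. CellTiter-Glo luminescence normalized to DMSO and no-cell wells; concentration-response curves fitted and classed.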
TDP1 cell noCPT: qHTS for Inhibitors of human tyrosyl-DNA phosphodiesterase 1 (TDP1): qHTS in cells in absence of CPT; 420,000 tested, 15% active; DT40 Tdp1-/- hTDP1 cells, no CPT, ATP luminescence, 48 h; Potency, µM (top dose mostly 46.2 µM), inactives show at the top dose activity change, negative = growth inhibition, most hits filed as inhibitors; note: potency is the fitted concentration of half-maximal effect; nearly all actives have a fitted effect of over 55% in size
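DT40 Tdp1-/-;hTDP1 cells, no CPT (DMSO vehicle only), 400 cells/well; compounds pin-transferred; ≥48 hr, 37 °C; CellTiter-Glo 30 min RT dark, luminescence read.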
HT1080 IDH1KD tx: kills HT-1080 cells with IDH1 knockdown. HT-1080 IDH1 knockdown viability, ATP luminescence, 48 h. Potency, µM (series often up to 46.1 µM), for inactives: at the top dose activity, negative = toxicity, hits mostly cytotoxic. 360,000 tested, 2% active;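 note: potency is the fitted concentration of half-maximal effect; 0% = DMSO wells and -100% = cell-free medium wells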
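IDH1KD HT-1080 cells, 750/well, RPMI + 5% FBS; compound pinned after 2 h settling; 48 h, 37 °C; CellTiter-Glo luminescence; % activity normalised to DMSO and no-cell wells; curves fitted, classed by r2 and efficacy.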
ELG1 repair inh: ELG1-dependent DNA repair inhibition; HEK293T ELG1-luciferase reporter, luminescence, 16 h; DNA damage induced by 5-fluorouridine; Potency, µM (series often up to 46.1 µM), inactives show top-dose activity change, negative = inhibition, hits mostly inhibitors; 330,000 tested, 2.3% active; AID 504467; note: potency is the fitted concentration of half-maximal effect; nearly all actives have a fitted effect of over 55% in size
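Luminescence from the luciferase reporter, measured 30 min after ONE-Glo reagent at room temperature, was the read-out. Beforehand, 2,000 cells per well were exposed for 16 hr at 37 °C to 5-fluorouridine together with compound or vehicle.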
DT40 TDP1 CPT: growth inhibition of DT40 Tdp1-/-;hTDP1 cells with camptothecin (screen for TDP1 inhibitors) | AID 686979 | Potency, µM (titrated, usually from 46.2 µM), for the others: at the highest dose activity change, negative = growth inhibition, most hits filed as inhibitors | chicken DT40 Tdp1-/-;hTDP1 cells + 20 nM CPT, ATP luminescence, 48 h | 420,000 tested, 12% active; note: potency is the fitted concentration of half-maximal effect; nearly all actives have a fitted effect of over 55% in size
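Chicken DT40 Tdp1-/- cells stably complemented with human TDP1 were seeded at 400 cells/well in medium containing 20 nM camptothecin, exposed to pin-transferred compounds, and grown at 37 °C for at least 48 hr. Viability was read as ATP luminescence.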
The depositor's hits bear a star; ? = inconclusive; . = no result given; ! = a repeat was not active; [ ] = another dose, or the depositor's remark. Unless noted, calls come from the whole dose curve; as a rule, active = well fitted curve in the direction sought with a large enough effect; inconclusive = small, poorly fitted or top-dose-only effect, or another doubt; inactive = no such curve, though single readings can be large; an effect the other way counts as inactive or inconclusive. Unless noted, % is set by controls: 0 for no effect and ±100 for the full control effect.

SMILES | IL1B secr inh | HT1080NT lethal | TDP1 cell noCPT | HT1080 IDH1KD tx | ELG1 repair inh | DT40 TDP1 CPT
Cc1ccc(-c2nnc(Nc3ccc(Br)cc3)c3ccccc23)cc1S(=O)(=O)N1CCN(C)CC1 | . | . | 18.4µM* | . | . | 11.6µM*
Cc1noc(C)c1C(=O)N1CCC[C@@]2(CCN(c3ncccn3)C2)C1 | . | . | -15.7% | . | . | 2.0%
Nn1c(Nc2ccccc2)nc2sc3c(c2c1=O)CCC3 | -2.2 | ? | 2.91µM* | ? | ? | 1.03µM*
CC1CCC(NC(=O)c2cccc(S(=O)(=O)N3CCN(c4ccc(F)cc4)CC3)c2)CC1 (stereo not drawn) | 12.4 | 2.6% | 9.2µM* | 1.1% | ? | ?
CC1CN(C(=O)CCC(=O)NCCCN2C(C)CCCC2C)c2ccccc2O1 (stereo not drawn) | -17.8 | 5.4% | -13.1% | 2.7% | 5.3% | 0.4%
CCc1cccc(NC(=O)Cn2ncc3c([nH]c4ccc(C)cc43)c2=O)c1 | . | . | 4.4% | . | . | -1.3%
Cc1cccc(-c2ncc(CN3CCN(C4CCCC4)C(CCO)C3)cn2)c1 (stereo not drawn) | 4.5 | -22.5% | 2.3% | -19.1% | 12.2% | 8.0%
O=C(CN(Cc1ccccc1Cl)C(=O)c1csnn1)NC1CCCC1 | -5.5 | -6.0% | -25.4% | -17.9% | 2.3% | -2.6%
COc1ccc(CNc2nc3c(-c4ccc(C)cc4)nnn3c3ccccc23)cc1 | . | . | -20.0% | . | . | -25.9%
COc1ccccc1NS(=O)(=O)c1cc(NC(=O)c2cc[n+]([O-])cc2)ccc1N1CCCC1 | -7.3 | -1.2% | ? | -1.0% | 0.0% | ?
O=C(NNC(=O)C1CCN(S(=O)(=O)c2ccccc2)CC1)c1ccccc1O | 135.5 | ? | 25.9µM* | ? | -12.9% | 7.31µM*
FC(F)(F)c1ccccc1-n1ccnc1 | 16.3 | 5.1% | 16.4µM*! | 18.8% | 18.6% | ?
CCN(CC)C(=O)C1=C(C)N(Cc2ccc(OC)cc2)C(=O)C(CC(=O)NCc2cccs2)C1 (stereo not drawn) | -13.8 | 5.4% | ? | 0.3% | . | -17.6%
Oc1c(N=NC(=S)Nc2ccccc2F)c2ccccc2n1Cc1ccc(Cl)cc1 | -11.2 | -15.4% | 5.8µM* | 2.1% | ? | 4.61µM*
Cc1cc(NC(=O)CSCC(=O)Nc2ccccc2Oc2ccccc2)no1 | 2.8 | -14.5% | ? | -28.7% | 0.0% | -24.3%
CC(C)c1cc(Cn2c3ccccc3c(=O)n2C(C)CBr)on1 (stereo not drawn) | 0.0 | -16.4% | ? | 0.2% | . | ?
Cc1cccc(S(=O)(=O)NC(=O)C2(C)CCN2C(=O)Cc2cc(F)ccc2F)c1 (stereo not drawn) | -22.4 | 4.8% | -7.6% | ? | . | -11.5%
Cc1ccc(S(=O)(=O)N2CCN(c3ccc(C(=O)N4CCOCC4)cc3[N+](=O)[O-])CC2)cc1 | -3.9 | -10.8% | 11.6µM* | -6.7% | 18.4µM* | 18.4µM*
Cn1c(=O)c2ncn(CC(=O)Nc3cccc(-c4nc5ccccc5s4)c3)c2n(C)c1=O | 38.6 | ? | 14.6µM* | -1.9% | ? | 14.6µM*
CN(C)c1ccc(NC(=S)Nc2ccc3c(c2)c(=O)n(C)n3-c2ccc(C(C)(C)C)cc2)cc1 | 4.9 | ? | 11.6µM* | 18.4µM* | . | 20.6µM*
O=C(NC(=S)Nc1ccccc1N1CCCCC1)c1ccco1 | 14.1 | -1.8% | ? | -8.2% | ? | 14.6µM*
CCn1c(=O)c2cc(C(=O)Nc3ccc(OC)cc3OC)sc2c2ccccc21 | -3.6 | 5.4% | -4.6% | 4.4% | ? | -13.3%
O=C(Cc1ccc(Cl)cc1)c1c[nH]c(C(=O)NCCCn2ccnc2)c1 | 13.6 | -10.9% | 7.0% | -1.5% | -3.0% | 0.4%
NS(=O)(=O)c1cccc(NC(=O)COC(=O)c2ccc(S(=O)(=O)N3CCOCC3)cc2)c1 | -0.1 | -7.4%[9.24 µM] | 28.3% | -2.6% | . | -10.4%
CCOc1ccccc1NC(=O)C(=O)NCCc1sc(-c2cccc(F)c2)nc1C | . | . | -11.4% | . | . | -18.8%
SMILES | IL1B secr inh | HT1080NT lethal | TDP1 cell noCPT | HT1080 IDH1KD tx | ELG1 repair inh | DT40 TDP1 CPT
CCc1ccccc1-n1cnc2cc(C(=O)NC3CCCCCC3)ccc21 | . | . | 23.1µM* | . | . | ?
CCC(C(=O)NC1CCCC1)n1c(-c2ccnc3ccccc23)nc2ccccc21 (stereo not drawn) | -58.7* | -11.3% | ? | -16.6% | . | ?
Cc1ccccc1CSc1ccc2nnc(-c3ccccn3)n2n1 | ? | 10.1% | ? | 4.8% | -3.9% | -23.3%
CN(C)c1ccc(NC(=O)Nc2csc3ccccc23)cc1 | -0.1 | -9.3% | -26.1% | -8.2% | ? | -2.6%
Cc1cccc(C(=O)NNC(=S)NC(=O)c2ccccc2)c1 | ? | ? | 20.6µM* | ? | . | 18.4µM*
COc1ccc(-c2csc(N(CCc3ccc(OC)c(OC)c3)C(=O)COc3ccccc3)n2)cc1 | 6.7 | 5.3% | 16.4µM* | 12.1% | ? | ?
S=c1nc[nH]c2c1cnn2Cc1ccccc1 | 34.9 | -0.6% | 3.66µM* | -5.0% | -19.2% | 10.3µM*
NNC(=O)Cn1c(-c2nonc2N)nc2ccccc21 | -5.4 | 1.5% | 2.3% | 2.8% | 10.4% | -26.1%
O=C1[C@@H]2Cc3c([nH]c4ccccc34)CN2C(=O)CN1CCCCCO | 13.4 | -2.7% | 19.6% | -3.3% | 11.7% | -2.1%
COc1ccccc1Nc1nc(N)nc(CSC(=S)N2CCCCC2)n1 | -9.4 | -8.3% | 13µM* | 2.5% | ? | 8.2µM*
CCOC(=O)c1c(NC(=O)COC(=O)c2cnccn2)sc(C)c1C | -7.4 | 11.6% | -13.6% | 15.4% | ? | -15.4%
O=C(CN1CCN(S(=O)(=O)c2ccccc2F)CC1)NC1CCCC1 | 22.0 | ? | -21.3% | 12.4% | 5.0% | 9.8%
CCOc1ccccc1OCCCC(=O)Nc1cccc(-n2cnnn2)c1C | 20.3 | 3.0% | -0.2% | 3.1% | -0.9% | -17.3%
O=C(Nc1ccccc1)OCCNC(=O)c1cccc(Br)c1 | 19.7 | -6.3% | -25.2% | -25.7% | -4.3% | 0.1%

Screening results as filed in PubChem.
